Data from PubChem BioAssay AID623911 (Vanderbilt High Throughput Screening Facility, 2012).
Screen size: about 2,100 compounds; about 770 (37%) were called active. This is one part of the list. Values without a mark were called inactive.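 How the source made its calls: active means by-eye trace score of 1 for enhancers or -1 for inhibitors, so actives lie on both sides (some results past the limit were not filed as active); inactive means score 0, or 3 fluorescent, or 4 baseline rise.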

biological target: G protein-activated inward rectifier potassium channel 2 (Homo sapiens) + G protein-activated inward rectifier potassium channel 1 (Homo sapiens) (UniProt P48051+P48549); test: GIRK1/2 thallium flux modulators, retest, confirmation, cell-based, HEK293 rmGlu8/hGIRK1/2, FluoZin-2 (AID 623911); conditions: HEK293 rmGlu8/hGIRK1/2, thallium flux FluoZin-2; actives lie on both sides; glutamate co-added at its EC20 level
Sequence (P48051 whole entry, looked up): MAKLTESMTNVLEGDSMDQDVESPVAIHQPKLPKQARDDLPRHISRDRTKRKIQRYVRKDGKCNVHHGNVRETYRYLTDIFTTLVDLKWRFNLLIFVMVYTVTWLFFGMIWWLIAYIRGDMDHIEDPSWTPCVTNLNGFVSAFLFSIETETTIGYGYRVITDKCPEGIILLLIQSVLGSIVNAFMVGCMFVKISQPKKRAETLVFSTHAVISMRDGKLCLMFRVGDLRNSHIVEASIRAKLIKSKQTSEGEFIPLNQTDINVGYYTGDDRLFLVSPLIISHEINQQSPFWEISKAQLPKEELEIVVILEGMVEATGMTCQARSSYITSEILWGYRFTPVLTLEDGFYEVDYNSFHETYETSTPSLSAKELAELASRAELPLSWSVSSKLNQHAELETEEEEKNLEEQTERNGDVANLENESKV
Sequence (P48549 whole entry, looked up): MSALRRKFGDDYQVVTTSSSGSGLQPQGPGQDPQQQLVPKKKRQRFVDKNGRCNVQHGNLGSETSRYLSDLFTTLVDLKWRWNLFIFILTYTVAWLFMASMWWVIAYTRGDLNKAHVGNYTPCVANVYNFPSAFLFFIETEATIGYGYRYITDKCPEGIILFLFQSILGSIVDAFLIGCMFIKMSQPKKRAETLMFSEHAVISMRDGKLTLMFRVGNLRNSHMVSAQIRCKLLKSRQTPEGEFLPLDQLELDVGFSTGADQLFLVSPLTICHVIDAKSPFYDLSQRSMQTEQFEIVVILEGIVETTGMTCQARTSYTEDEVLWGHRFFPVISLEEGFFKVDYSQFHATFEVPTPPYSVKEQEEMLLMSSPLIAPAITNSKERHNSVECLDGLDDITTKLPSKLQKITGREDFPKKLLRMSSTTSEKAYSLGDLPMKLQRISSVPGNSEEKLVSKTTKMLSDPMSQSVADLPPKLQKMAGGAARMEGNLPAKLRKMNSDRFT

SMILES | manual score
O=C(N/N=C1\CCCc2ccccc21)c1ccc([N+](=O)[O-])cc1 | 0
CCOc1cc(C2NN=C(c3ccc(C)cc3)S2)ccc1O (stereo not given) | 0.5
COc1cccc(N(CC(=O)NCc2cccnc2)S(C)(=O)=O)c1 | 0
CC1=C(C(=O)Nc2cccnc2)C(c2ccc3c(c2)OCO3)C2=C(CCCC2=O)N1 (stereo not given) | -0.5
COc1ccc(OC)c(NC(=O)C2CC(=O)N(c3ccc(Br)cc3)C2)c1 (stereo not given) | 0
CC(C)CNC(=S)Nc1ccc(Oc2ccccc2)cc1 | 1 (active)
Cc1cccc(C)c1NC(=S)NC(=O)c1ccccc1F | 1 (active)
O=C(N/C(=N\O)c1ccccc1)Nc1ccc(Cl)cc1 | 0
CCOC(=O)c1c(C)[nH]c(C(=O)COC(=O)CNC(=O)c2ccc(Cl)cc2)c1C | 0
CCC(Sc1ccc2nnc(-c3ccc(F)cc3)n2n1)C(=O)OC (stereo not given) | 0
CC(C)(C)C1CCc2[nH]nc(C(=O)O)c2C1 (stereo not given) | 0.5
Cc1ccc(C)c(NC(=S)c2nc3ccccc3s2)c1 | 0
O=C(NC(=S)Nc1ccc(N2CCCCC2)c(Cl)c1)c1cccs1 | 0
O=C1c2ccccc2C(=O)N1Nc1ccccc1 | 0
Cc1cccc2c1nc(-c1ccccc1)n1cnnc21 | 0
Cc1ccc2cccc(NC(=S)NC(=O)c3ccn(C)n3)c2n1 | 0
O=S(=O)(Nc1cc(Sc2cccc3cccnc23)c(O)c2ccccc12)c1ccc(F)cc1 | 0
CCCN(CCC)C(=S)NC(=O)c1ccc(Cl)cc1Cl | 1 (active)
Cc1cc(NC(=O)Nc2ccccc2)n(-c2ccccc2)n1 | 1 (active)
CCN(CC)C(=O)CSc1nc2ccccc2c(=O)n1-c1ccccc1OC | 0
COc1ccc2c(-c3ccccc3)cc(SCC(=O)N(C)C3CCS(=O)(=O)C3)nc2c1 (stereo not given) | 0
CC1CCN(c2ccccc2NC(=S)NC(=O)c2cccs2)CC1 | 0
Cn1c(NCc2cccc(Br)c2)nc2ccccc21 | -1 (active)
O=C(CC(=O)c1ccccc1O)c1ccc(F)cc1 | 1 (active)
COc1cccc(NC(=S)N/N=C2/CCCCc3ccccc32)c1 | 0.5
O=C(Nc1ccc(F)cc1)c1cccnc1N1CCOCC1 | 0
Cc1ncoc1C(=O)Nc1ccc(Oc2ccccc2)cc1 | 0.5

SMILES | manual score
CC(C)(C)c1ccc(C(=O)NC(=S)Nc2nc3c(s2)CCCC3)cc1 | 0
O=C(/C=C/c1ccc(Cl)cc1)NC(=S)NN1CCCCC1c1cccnc1 (stereo not given) | 0
CC(C)CNC(=S)NC(=O)c1ccc([N+](=O)[O-])cc1 | 1 (active)
CCOc1ccc(NC(=O)Cn2nnc(-c3ccccc3F)n2)cc1 | 0
CCCCn1c(N)c(C(=S)NC(=O)CC(C)(C)C)c(=O)n(C)c1=O | 1 (active)
COC(=O)C(C)N(C(=O)c1cccc2ccccc12)c1c(C)cccc1C (stereo not given) | -1 (active)
COc1ccc2nc(/N=C/c3c(C)[nH]n(-c4ccc(C)cc4)c3=O)sc2c1 | 1 (active)
CCOC(=O)CSC1=C(C#N)C(=O)NC(c2ccc(OC)c(OC)c2)S1 (stereo not given) | 0
COC(=O)C1=NN(C(=O)c2ccc(Cl)cc2)C(O)(c2ccccc2)C1 (stereo not given) | 1 (active)
COc1cc(/C=C(\C#N)C(=O)Nc2cccnc2)ccc1OC(C)C | 0
Cc1ccccc1NC(=S)NC(=O)c1cc(-c2ccccc2)nc2ccccc12 | 0
Cc1ccc(C)c(NC(=S)NNC(=O)c2csc3c2CCCC3)c1 | 1 (active)
Cc1[nH]n(-c2ccccc2)c(=O)c1/C=N/c1ccccn1 | 0
Cc1ccccc1NC1=C(Cl)C(=O)OC1OC(=O)c1ccco1 (stereo not given) | 0
CC(Oc1ccc(Cl)cc1)C(=O)N/N=C/c1ccsc1 (stereo not given) | 1 (active)
S=C(N/N=C/c1ccccc1)N1CCOCC1 | 0.5
Cc1ccc(Cn2c(SCC(=O)N3CC(=O)Nc4ccccc43)nc3ccccc3c2=O)cc1 | 0
N=c1c(C(=O)NCc2ccco2)cc2c(=O)n3ccccc3nc2n1CCc1ccccc1 | -1 (active)
Cn1sc(NC(=O)c2cccc(Cl)c2)nc1=O | 0
Cc1cc(CC(C)C)n(-c2nc3ccccc3c(=O)n2OCC(N)=O)n1 | 0
CC(=O)c1c(C)[nH]c(C(=O)COc2cc(C)cc(C)c2)c1C | 0
COC(=O)c1ccccc1NC(=S)NC(=O)c1ccc(C)cc1 | 1 (active)
CC(=O)Nc1nnc(C)s1 | 0
COc1ccc(Nc2nc(-c3cccc([N+](=O)[O-])c3)nc3ccccc23)cc1 | 0
CN(CCNC(=O)c1cc2c(=O)n(C)c3ccccc3c2n1C)Cc1ccccc1 | -1 (active)
CC(=O)Nc1cccc2c1C(=O)N(c1cccc(C)c1)C2=O | 0
O=C(c1cc(-c2ccccc2)on1)N1CCCC1 | 0

SMILES | manual score
COc1ccc2cc(Br)ccc2c1CC(=O)NC1CC(C)(C)NC(C)(C)C1 | 0
CCN(CC)S(=O)(=O)c1cc(NC(=O)Cn2cnc3ccccc3c2=O)ccc1C | 1 (active)
O=C(COC(=O)c1cccc(N2C(=O)c3ccccc3C2=O)c1)Nc1ccccc1 | 0
CC1CCCN(S(=O)(=O)c2ccc(C(=O)Nc3nnc(-c4ccccc4Cl)o3)cc2)C1 (stereo not given) | 1 (active)
CC1CN(C(=O)C2CCCCC2)C(C)CN1C(=O)C1CCCCC1 (stereo not given) | 0
Cc1cccc(C(=O)NNC(=O)C(=O)NC(C)(C)C)c1 | 1 (active)
O=c1c2cc(Cl)ccc2[nH]c(=S)n1Cc1ccco1 | 1 (active)
Cc1ccc(-n2nc(-c3cccs3)cc2C(=O)NCC2CCCO2)c(C)c1 (stereo not given) | -1 (active)
Cc1ccc(-c2n[nH]c(=S)n2/N=C/c2ccc(C)s2)cc1 | 0
O=c1c2ccc(Cl)cc2nc(-c2cccc(C(F)(F)F)c2)n1O | 1 (active)
Cn1cccc1-c1nc2ccc(NC(=O)c3cccs3)cc2[nH]1 | 0
O=c1c2ccccc2[nH]c(=S)n1CCCN1CCN(C2CCCCC2)CC1 | -1 (active)
c1ccc2c(Nc3nnc(-c4ccncc4)s3)cccc2c1 | 0
OCCCN=c1cc(-c2ccccc2)oc2ccc(Cl)cc12 | -1 (active)
O=C(Nc1nc(-c2ccccc2)c(-c2ccccc2)o1)c1ccc(F)cc1 | 1 (active)
Cc1conc1NC(c1cccs1)c1ccc2cccnc2c1O (stereo not given) | 0
CC(Oc1ccc(Cl)cc1)C(=O)NNC(=S)NC(=O)c1ccco1 (stereo not given) | 1 (active)
CSc1nc(Sc2ccccc2)c2ccccc2n1 | 0
NC(=O)SCC(=O)Nc1ccc(Cl)cc1 | 1 (active)
C#CCSc1nnc(-c2cccc3ccccc23)o1 | 0
COc1cccc(NC(=O)CC2COc3ccccc3O2)c1 (stereo not given) | 1 (active)
CCOc1ccccc1C(=O)N1c2ccccc2Sc2ccccc21 | -1 (active)
NC(=O)SCC(=O)Nc1cccc(Cl)c1 | 1 (active)
O=C(NC(=S)N1CCN(c2ccc(Cl)cc2[N+](=O)[O-])CC1)c1ccco1 | 1 (active)
COC(=O)[C@H]1CCCN1C(=O)Nc1cccc(Oc2c(F)c(F)c(F)c(F)c2F)c1 | 0
CCC(=O)N1CCN(c2ccccc2NC(=O)COc2cccc(C)c2)CC1 | -1 (active)
COc1ccccc1C(=O)NC(=S)NNC(=O)c1sc2ccccc2c1Cl | 0

SMILES | manual score
Cn1cc(S(=O)(=O)Nc2ccc(F)cc2F)c(=O)n(C)c1=O | 0
CCOc1ccc(NC(=O)Nc2cccs2)cc1 | 1 (active)
Cc1ccc(/C=N\NC(=O)c2cc([N+](=O)[O-])cc([N+](=O)[O-])c2)o1 | 0
CC(C)C1Cc2c(sc3c2c(=O)n(Cc2ccccc2)c2nncn32)CO1 (stereo not given) | 1 (active)
Cc1cc(C(=O)CSc2n[nH]c(N)n2)c(C)n1-c1cc(F)ccc1F | 0
O=C(Nc1nnc(-c2ccco2)o1)c1ccc2ccccc2c1 | 1 (active)
CCNC(=S)N/N=C(\C)c1ccc(Cl)s1 | 0
CCN(CC)c1ccc2cc(-c3nc4ccccc4[nH]3)c(=O)oc2c1 | 3
CCc1cc2c(=O)n(CC)c(SC(C)C(=O)Nc3c(C)n(C)n(-c4ccccc4)c3=O)nc2s1 (stereo not given) | 0
O=C(Nc1nnc(-c2ccccc2Cl)o1)c1ccc(S(=O)(=O)N2CCCCCC2)cc1 | 1 (active)
COC(=O)Nc1nc(C)c(C(=O)N(C)C)s1 | 0
Cc1cccc(N2C(=O)CS/C2=N\NC(=O)c2ccc(Cl)cc2)c1C | 1 (active)
Cc1ccc2nsnc2c1S(=O)(=O)Nc1cccc2nsnc12 | 1 (active)
CC(C)CNC(=S)NC(=O)c1ccc(F)cc1 | 1 (active)
NC(=O)Nc1cccc2ccccc12 | 0
COC(=O)c1c(NC(=O)Cc2cccs2)sc(C(=O)NC2CCCCC2)c1C | 0
CCN(CC)c1ccc(/C=C2/C(=O)c3ccc(C(=O)O)cc3C2=O)cc1 | 3
COC(=O)c1ccccc1NC(=S)NC(=O)COc1ccc(C)cc1 | 0
S=C(Nc1cccc(Br)c1)c1ccccc1 | 0
O=C(NC(=S)Nc1ccccn1)c1cc(-c2ccccc2)nc2ccccc12 | 0.5
O=C1C2C3C=CC(C3)C2C(=O)N1/N=C/c1cn(Cc2ccccc2)c2ccccc12 (stereo not given) | 0
Cc1ccccc1NC(=S)c1nc2ccccc2[nH]1 | 1 (active)
O=c1c2ccccc2[nH]c(=S)n1CCN1CCN(Cc2ccccc2)CC1 | 0
O=c1c2cc(Cl)ccc2[nH]c(=S)n1Cc1cccs1 | 0
